Measurements taken from publication PMC7862700, “An all-to-all approach to the identification of sequence-specific readers for epigenetic DNA modifications on cytosine”.

Columns and labels:
Assay in all cases: DAPPL (digital affinity profiling via proximity ligation, sequencing); 10 mM Tris-HCl pH 7.5, 50 mM NaCl, 1 mM DTT, 4% glycerol, room temperature, 30 min; GST-TFs on glutathione beads, 16-mer random dsDNA library, 0.1% formaldehyde crosslink after washing; high values mean tight binding
[1] = target: T1, FEV (Homo sapiens, UniProt Q99581 1-238); conditions: protein: recombinant; tags: N-terminal GST; dsDNA, one strand shown
T1 sequence: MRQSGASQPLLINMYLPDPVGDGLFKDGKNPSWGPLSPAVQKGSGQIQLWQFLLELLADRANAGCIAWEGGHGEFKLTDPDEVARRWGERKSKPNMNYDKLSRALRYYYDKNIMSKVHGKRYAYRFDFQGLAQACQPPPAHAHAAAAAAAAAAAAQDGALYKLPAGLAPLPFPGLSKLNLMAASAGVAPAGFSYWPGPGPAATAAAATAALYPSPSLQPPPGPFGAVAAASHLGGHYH
In short: (§1)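 Yeast served to express human transcription factors as GST fusions, which were then captured on glutathione beads and labelled with DNA barcodes. Pooled with a tag-only sample, they were incubated with 200 nmole of a 16-mer random double-stranded DNA library for 30 min at room temperature in Tris/NaCl/DTT/glycerol buffer, washed, crosslinked with 0.1% formaldehyde, ligated by proximity, amplified by PCR and sequenced. Dividing each hexamer's read frequency for a factor by its frequency for the tag-only sample gives the binding signal.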

[2] = target: ETV5 (Homo sapiens, UniProt P41161 1-510); conditions: protein: recombinant; tags: N-terminal GST; dsDNA, one strand shown
In short: as §1

[3] = target: HSF1 (Homo sapiens, UniProt Q00613 1-529); conditions: protein: recombinant; tags: N-terminal GST; chain copies: 3; dsDNA, one strand shown
In short: as §1

[4] = target: T2, SPIC (Homo sapiens, UniProt Q8N5J4 1-248); conditions: protein: recombinant; tags: N-terminal GST; dsDNA, one strand shown
T2 sequence: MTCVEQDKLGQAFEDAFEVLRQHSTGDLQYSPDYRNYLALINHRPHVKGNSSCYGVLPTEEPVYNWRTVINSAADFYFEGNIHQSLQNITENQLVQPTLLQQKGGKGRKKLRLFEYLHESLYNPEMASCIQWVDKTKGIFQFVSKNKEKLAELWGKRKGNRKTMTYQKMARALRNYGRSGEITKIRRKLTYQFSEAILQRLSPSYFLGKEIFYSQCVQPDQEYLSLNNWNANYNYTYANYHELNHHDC
In short: as §1

[5] = target: ELF4 (Homo sapiens, UniProt Q99607 1-663); conditions: protein: recombinant; tags: N-terminal GST; dsDNA, one strand shown
In short: as §1

[6] = target: T3, ELK4 (Homo sapiens, UniProt P28324-2 1-405); conditions: protein: recombinant; tags: N-terminal GST; dsDNA, one strand shown
T3 sequence: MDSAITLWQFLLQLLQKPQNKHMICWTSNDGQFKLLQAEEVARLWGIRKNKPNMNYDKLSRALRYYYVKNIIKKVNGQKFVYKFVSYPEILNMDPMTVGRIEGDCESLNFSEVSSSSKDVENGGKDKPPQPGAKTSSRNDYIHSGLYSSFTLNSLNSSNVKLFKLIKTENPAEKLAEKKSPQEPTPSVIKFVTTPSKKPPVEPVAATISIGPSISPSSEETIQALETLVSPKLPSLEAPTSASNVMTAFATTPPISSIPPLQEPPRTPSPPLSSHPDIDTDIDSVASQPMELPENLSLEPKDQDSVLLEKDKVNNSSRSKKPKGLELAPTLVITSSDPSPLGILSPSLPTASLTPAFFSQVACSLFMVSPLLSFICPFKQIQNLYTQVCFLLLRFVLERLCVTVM
In short: as §1

[7] = target: T4, ETV2 (Homo sapiens, UniProt O00321 1-342); conditions: protein: recombinant; tags: N-terminal GST; dsDNA, one strand shown
T4 sequence: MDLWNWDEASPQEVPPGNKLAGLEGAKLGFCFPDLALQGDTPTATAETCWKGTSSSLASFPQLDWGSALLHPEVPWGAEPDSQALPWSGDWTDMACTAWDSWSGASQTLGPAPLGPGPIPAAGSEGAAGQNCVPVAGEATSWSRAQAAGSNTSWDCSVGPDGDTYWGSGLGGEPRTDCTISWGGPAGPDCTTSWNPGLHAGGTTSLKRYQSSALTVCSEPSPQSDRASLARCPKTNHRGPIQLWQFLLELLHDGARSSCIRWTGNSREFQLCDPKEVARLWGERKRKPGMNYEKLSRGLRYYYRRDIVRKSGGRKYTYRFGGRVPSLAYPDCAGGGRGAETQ
In short: as §1

[8] = target: T5, ELF3 (Homo sapiens, UniProt P78545 1-371); conditions: protein: recombinant; tags: N-terminal GST; dsDNA, one strand shown
T5 sequence: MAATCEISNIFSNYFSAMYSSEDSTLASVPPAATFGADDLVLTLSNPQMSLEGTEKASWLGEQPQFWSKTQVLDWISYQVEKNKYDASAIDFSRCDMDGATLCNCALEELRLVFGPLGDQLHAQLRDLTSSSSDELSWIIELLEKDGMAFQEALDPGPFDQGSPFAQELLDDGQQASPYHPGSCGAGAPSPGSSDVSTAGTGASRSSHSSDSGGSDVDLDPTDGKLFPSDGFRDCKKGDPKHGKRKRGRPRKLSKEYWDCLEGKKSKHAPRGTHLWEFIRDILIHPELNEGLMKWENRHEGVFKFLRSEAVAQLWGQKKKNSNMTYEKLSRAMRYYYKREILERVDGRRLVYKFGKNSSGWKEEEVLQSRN
In short: as §1

[9] = target: ETV1 (Homo sapiens, UniProt P50549 1-477); conditions: protein: recombinant; tags: N-terminal GST; dsDNA, one strand shown
In short: as §1

[10] = target: T6, ERF (Homo sapiens, UniProt P50548 1-548); conditions: protein: recombinant; tags: N-terminal GST; dsDNA, one strand shown
T6 sequence: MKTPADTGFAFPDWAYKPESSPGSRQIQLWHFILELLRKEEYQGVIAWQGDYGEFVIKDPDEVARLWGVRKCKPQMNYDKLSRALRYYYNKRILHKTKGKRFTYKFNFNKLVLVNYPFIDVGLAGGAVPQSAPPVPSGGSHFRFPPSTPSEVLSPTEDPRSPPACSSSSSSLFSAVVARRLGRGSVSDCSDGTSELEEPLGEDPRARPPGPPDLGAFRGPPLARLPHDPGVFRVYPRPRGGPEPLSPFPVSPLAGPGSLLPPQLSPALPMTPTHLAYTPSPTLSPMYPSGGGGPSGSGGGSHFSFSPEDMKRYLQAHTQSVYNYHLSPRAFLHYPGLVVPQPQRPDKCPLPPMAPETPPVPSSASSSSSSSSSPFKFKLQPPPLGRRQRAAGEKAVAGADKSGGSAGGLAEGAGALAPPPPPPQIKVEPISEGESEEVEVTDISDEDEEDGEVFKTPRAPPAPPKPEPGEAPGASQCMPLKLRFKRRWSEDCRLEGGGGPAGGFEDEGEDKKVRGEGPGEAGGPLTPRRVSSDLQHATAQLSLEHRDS
In short: as §1

[11] = target: T7, ETV3L (Homo sapiens, UniProt Q6ZN32 1-361); conditions: protein: recombinant; tags: N-terminal GST; dsDNA, one strand shown
T7 sequence: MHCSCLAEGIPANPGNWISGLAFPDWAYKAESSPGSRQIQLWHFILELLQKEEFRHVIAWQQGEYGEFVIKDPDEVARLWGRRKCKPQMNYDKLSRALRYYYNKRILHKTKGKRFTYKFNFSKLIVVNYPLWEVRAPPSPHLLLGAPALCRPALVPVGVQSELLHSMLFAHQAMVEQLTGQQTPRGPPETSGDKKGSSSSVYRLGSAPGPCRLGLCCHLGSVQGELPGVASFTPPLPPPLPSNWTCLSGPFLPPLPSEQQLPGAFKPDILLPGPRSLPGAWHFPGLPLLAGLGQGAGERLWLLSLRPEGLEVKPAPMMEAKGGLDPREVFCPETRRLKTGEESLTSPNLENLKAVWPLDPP
In short: as §1

[12] = target: T8, ETS2 (Homo sapiens, UniProt P15036 1-469); conditions: protein: recombinant; tags: N-terminal GST; dsDNA, one strand shown
T8 sequence: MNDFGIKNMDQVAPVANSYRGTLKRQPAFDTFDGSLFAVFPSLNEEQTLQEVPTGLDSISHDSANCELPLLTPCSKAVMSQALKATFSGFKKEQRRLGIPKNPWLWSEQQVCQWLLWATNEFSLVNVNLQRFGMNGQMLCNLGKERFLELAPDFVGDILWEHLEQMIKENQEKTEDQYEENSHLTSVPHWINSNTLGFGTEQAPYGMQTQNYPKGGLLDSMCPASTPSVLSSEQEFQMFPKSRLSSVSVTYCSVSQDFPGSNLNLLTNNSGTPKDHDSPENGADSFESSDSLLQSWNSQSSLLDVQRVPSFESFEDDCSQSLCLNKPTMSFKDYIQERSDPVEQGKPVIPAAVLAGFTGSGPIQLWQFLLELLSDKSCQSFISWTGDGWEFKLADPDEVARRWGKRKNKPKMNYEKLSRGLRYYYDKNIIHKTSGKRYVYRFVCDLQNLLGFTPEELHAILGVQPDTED
In short: as §1

[13] = target: T9, SPDEF (Homo sapiens, UniProt O95238 1-335); conditions: protein: recombinant; tags: N-terminal GST; dsDNA, one strand shown
T9 sequence: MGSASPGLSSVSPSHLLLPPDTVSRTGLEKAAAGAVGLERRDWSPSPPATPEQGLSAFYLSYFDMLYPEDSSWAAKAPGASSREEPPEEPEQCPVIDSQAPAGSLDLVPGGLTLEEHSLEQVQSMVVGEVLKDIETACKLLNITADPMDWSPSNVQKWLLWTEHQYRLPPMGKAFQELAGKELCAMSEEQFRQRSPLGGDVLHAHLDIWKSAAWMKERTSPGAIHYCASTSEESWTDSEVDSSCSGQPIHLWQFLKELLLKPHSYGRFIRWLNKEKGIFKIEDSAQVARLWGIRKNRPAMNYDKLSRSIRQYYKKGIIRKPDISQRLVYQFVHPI
In short: as §1

[14] = target: T10, ETV7 (Homo sapiens, UniProt Q9Y603 1-341); conditions: protein: recombinant; tags: N-terminal GST; dsDNA, one strand shown
T10 sequence: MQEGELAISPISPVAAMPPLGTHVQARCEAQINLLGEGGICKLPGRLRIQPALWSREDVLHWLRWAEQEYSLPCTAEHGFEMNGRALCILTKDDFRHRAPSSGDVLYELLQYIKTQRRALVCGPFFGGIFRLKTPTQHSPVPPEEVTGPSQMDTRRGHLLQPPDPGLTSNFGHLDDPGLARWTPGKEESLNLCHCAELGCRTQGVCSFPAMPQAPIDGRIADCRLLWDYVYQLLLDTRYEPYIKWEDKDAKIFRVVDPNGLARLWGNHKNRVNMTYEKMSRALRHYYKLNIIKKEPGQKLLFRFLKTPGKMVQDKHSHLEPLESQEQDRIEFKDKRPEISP
In short: as §1

[15] = target: T11, ELF5 (Homo sapiens, UniProt Q9UKW6-2 1-255); conditions: protein: recombinant; tags: N-terminal GST; dsDNA, one strand shown
T11 sequence: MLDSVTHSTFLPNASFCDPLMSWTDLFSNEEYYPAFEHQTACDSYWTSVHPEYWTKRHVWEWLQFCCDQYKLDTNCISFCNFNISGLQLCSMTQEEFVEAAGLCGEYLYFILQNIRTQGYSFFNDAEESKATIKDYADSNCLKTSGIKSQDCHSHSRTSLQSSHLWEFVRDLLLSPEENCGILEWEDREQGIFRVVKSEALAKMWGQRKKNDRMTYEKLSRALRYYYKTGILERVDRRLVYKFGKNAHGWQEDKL
In short: as §1

[16] = target: T12, ETV3 (Homo sapiens, UniProt P41162-2 1-143); conditions: protein: recombinant; tags: N-terminal GST; dsDNA, one strand shown
T12 sequence: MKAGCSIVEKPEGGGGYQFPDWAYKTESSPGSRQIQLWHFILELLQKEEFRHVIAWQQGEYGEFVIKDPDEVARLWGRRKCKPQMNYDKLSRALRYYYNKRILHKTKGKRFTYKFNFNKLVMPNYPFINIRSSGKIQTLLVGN
In short: as §1

[17] = target: ETV6 (Homo sapiens, UniProt P41212 1-452); conditions: protein: recombinant; tags: N-terminal GST; dsDNA, one strand shown
In short: as §1

Sequence of ETV6 (P41212 whole entry): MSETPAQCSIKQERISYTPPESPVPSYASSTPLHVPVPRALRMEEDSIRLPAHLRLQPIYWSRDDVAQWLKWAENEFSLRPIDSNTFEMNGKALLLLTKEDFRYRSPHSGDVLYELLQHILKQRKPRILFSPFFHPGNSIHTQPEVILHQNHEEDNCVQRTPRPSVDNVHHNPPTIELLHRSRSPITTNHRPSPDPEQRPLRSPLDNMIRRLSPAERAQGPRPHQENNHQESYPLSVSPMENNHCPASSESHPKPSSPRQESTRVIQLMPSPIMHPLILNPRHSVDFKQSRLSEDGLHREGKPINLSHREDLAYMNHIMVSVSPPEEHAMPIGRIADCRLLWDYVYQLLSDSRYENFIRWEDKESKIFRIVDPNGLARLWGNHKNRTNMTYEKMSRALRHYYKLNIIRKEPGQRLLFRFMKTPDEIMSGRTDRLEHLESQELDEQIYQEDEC
Sequence of ETV5 (P41161 whole entry): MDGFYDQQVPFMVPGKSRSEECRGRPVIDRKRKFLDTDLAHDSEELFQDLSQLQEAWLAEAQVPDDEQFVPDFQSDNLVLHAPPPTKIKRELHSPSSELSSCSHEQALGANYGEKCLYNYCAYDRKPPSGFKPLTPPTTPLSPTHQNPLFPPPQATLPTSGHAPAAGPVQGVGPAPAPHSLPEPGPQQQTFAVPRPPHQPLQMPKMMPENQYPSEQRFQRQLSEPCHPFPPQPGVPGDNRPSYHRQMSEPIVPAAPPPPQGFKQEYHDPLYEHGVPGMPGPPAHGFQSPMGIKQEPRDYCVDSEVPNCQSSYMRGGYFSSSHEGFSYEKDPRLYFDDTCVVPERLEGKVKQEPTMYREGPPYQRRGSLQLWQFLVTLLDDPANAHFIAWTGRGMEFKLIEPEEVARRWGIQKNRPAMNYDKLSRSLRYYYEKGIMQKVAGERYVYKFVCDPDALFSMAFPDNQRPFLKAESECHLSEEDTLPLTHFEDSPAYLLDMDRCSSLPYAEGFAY
Sequence of HSF1 (Q00613 whole entry): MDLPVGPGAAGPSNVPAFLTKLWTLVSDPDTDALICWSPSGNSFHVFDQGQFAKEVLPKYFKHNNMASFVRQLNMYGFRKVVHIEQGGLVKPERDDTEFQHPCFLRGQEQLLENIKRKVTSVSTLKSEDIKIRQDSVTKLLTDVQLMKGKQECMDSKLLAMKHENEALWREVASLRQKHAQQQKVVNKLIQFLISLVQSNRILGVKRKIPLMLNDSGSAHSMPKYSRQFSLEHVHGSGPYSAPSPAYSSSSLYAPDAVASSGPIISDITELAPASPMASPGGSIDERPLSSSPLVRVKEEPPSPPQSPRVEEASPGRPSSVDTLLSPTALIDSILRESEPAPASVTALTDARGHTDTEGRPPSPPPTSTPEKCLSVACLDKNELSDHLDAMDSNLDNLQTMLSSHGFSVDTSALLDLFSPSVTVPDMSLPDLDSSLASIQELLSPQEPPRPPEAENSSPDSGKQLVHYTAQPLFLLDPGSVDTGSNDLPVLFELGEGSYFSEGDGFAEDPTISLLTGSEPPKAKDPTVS
Sequence of ETV1 (P50549 whole entry): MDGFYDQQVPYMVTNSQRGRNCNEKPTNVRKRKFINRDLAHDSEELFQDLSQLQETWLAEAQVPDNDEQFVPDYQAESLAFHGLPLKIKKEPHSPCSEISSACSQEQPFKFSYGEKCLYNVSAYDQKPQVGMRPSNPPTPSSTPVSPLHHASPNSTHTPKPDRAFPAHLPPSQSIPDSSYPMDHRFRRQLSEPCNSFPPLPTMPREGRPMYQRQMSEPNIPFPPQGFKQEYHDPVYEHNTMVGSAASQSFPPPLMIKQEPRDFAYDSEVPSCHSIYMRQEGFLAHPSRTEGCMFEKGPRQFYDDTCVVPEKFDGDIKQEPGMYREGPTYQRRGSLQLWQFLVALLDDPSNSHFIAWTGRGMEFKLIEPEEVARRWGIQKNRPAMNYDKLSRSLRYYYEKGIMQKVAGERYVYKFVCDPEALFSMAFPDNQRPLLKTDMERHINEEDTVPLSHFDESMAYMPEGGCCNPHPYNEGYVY
Sequence of ELF4 (Q99607 whole entry): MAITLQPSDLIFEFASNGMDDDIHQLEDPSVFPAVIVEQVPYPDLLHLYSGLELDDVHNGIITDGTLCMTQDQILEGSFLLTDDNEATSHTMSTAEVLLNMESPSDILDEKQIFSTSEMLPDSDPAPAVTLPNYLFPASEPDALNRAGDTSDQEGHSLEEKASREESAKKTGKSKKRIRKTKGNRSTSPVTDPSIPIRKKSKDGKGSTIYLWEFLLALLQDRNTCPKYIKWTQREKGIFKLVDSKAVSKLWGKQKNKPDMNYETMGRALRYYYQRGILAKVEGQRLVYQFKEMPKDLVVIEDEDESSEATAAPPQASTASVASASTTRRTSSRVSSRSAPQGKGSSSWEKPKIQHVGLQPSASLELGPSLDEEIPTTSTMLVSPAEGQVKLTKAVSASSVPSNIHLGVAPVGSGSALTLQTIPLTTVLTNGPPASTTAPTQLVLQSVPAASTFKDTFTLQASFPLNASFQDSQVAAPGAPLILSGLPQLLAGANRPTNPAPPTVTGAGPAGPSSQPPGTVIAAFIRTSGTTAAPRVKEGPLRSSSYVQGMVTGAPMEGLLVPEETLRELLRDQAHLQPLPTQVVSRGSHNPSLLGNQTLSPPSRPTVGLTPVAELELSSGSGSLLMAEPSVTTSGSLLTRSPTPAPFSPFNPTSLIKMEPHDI

CTTGTC
binding signal [1]: 1.23 fold enrichment (6-mer frequency, TF over GST control)
binding signal [2]: 1.34 fold enrichment (6-mer frequency, TF over GST control)
binding signal [3]: 1.07 fold enrichment (6-mer frequency, TF over GST control)
binding signal [4]: 1.14 fold enrichment (6-mer frequency, TF over GST control)
binding signal [5]: 1.41 fold enrichment (6-mer frequency, TF over GST control)
binding signal [6]: 1.33 fold enrichment (6-mer frequency, TF over GST control)
binding signal [7]: 1.08 fold enrichment (6-mer frequency, TF over GST control)
binding signal [8]: 1.32 fold enrichment (6-mer frequency, TF over GST control)
binding signal [9]: 1.27 fold enrichment (6-mer frequency, TF over GST control)
binding signal [10]: 1.44 fold enrichment (6-mer frequency, TF over GST control)
binding signal [11]: 1.25 fold enrichment (6-mer frequency, TF over GST control)
binding signal [12]: 1.24 fold enrichment (6-mer frequency, TF over GST control)
binding signal [13]: 1.35 fold enrichment (6-mer frequency, TF over GST control)
binding signal [14]: 1.25 fold enrichment (6-mer frequency, TF over GST control)
binding signal [15]: 1.3 fold enrichment (6-mer frequency, TF over GST control)
binding signal [16]: 1.31 fold enrichment (6-mer frequency, TF over GST control)
binding signal [17]: 1.25 fold enrichment (6-mer frequency, TF over GST control)
